# Screening results as filed in PubChem.
# Only a selection was taken, and hits are over-represented in it overall.
# DT40 TDP1 CPT: DT40-hTDP1 cell growth loss with CPT; chicken DT40 Tdp1-/-;hTDP1 cells + 20 nM CPT, ATP luminescence, 48 h; Potency, µM (series often up to 46.2 µM), inactives show at the top dose activity change, negative = growth inhibition, hits mostly inhibitors; hit rate 12% among 420,000; also: potency is read from the fitted curve at half-maximal effect; nearly all actives have a fitted effect of over 55% in size
#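 Chicken DT40 Tdp1-/- cells stably complemented with human TDP1 were seeded at 400 cells/well in medium containing 20 nM camptothecin, exposed to pin-transferred compounds, and grown at 37 °C for at least 48 hr. Viability was read as ATP luminescence.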
# IL-1B inflam inh: inhibitors of inflammasome signaling (IL-1 beta secretion). THP-1 LPS/ATP IL-1B secretion, AlphaLISA, 16 h; stronger effect = lower value. activity change, % at 57.5 µM. hit rate 4.7% among 360,000; in the data active = activity change below about -50%; inconclusive = mostly about -30% to -49%
#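 THP-1 cells pretreated 1 hr with compounds (up to 57.5 uM final), then stimulated with LPS (250 ng/mL final) plus ATP (1.25 mM final); secreted IL-1B measured by AlphaLISA after 16 hr, decreased signal indicating inhibition.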
# ALOX12 inh: blocks human arachidonate 12S-lipoxygenase | purified 12hLO, xylenol orange hydroperoxide absorbance | AID 1671190 | Potency, µM (top dose mostly 108 µM), for the others: at the top dose activity change, negative = inhibition, actives largely listed as inhibitors | hit rate 1.1% among 580,000 | P18054; also: potency is read from the fitted curve at half-maximal effect
# Target sequence (P18054 whole entry, looked up): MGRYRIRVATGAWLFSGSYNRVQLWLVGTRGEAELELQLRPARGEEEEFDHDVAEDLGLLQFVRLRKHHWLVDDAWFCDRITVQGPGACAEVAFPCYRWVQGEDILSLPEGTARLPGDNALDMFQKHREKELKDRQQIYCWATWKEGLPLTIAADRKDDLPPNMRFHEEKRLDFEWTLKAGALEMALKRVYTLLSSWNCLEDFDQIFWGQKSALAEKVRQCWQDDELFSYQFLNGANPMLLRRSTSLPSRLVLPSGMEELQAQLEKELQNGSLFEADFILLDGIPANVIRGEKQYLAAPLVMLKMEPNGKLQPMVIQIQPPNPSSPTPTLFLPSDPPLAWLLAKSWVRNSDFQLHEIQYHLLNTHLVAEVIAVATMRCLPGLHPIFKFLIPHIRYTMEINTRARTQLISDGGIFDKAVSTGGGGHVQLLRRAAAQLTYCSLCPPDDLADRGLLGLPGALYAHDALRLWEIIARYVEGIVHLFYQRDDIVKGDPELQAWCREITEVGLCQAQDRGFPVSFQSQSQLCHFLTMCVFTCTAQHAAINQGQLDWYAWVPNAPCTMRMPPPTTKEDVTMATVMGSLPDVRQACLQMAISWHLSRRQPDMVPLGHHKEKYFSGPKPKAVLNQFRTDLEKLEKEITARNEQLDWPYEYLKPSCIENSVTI
#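 Hydroperoxide product was detected by ferrous iron/xylenol orange as the 573 to 405 nm absorbance ratio. Arachidonic acid at 40 uM (final) was turned over for 30 min at room temperature by 150 nM human 12hLO, pH 7.0 Hepes buffer, after 15 min compound preincubation.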
# HT1080 IDH1KD tx: toxicity to HT-1080 IDH1 knockdown cells (counter line); AID 686971; hit rate 2% among 360,000; HT-1080 IDH1 knockdown viability, ATP luminescence, 48 h; Potency, µM (doses to about 46.1 µM), for inactives: at the highest dose activity, negative = toxicity, hits mostly cytotoxic;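 also: potency is read from the fitted curve at half-maximal effect; 0% = DMSO wells and -100% = cell-free medium wells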
#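 Cytotoxicity counter-line: IDH1KD HT-1080, 48 h, CellTiter-Glo. Curves classed by r2, magnitude and activity.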
# TDP1 cell noCPT: qHTS for Inhibitors of human tyrosyl-DNA phosphodiesterase 1 (TDP1): qHTS in cells in absence of CPT; DT40 Tdp1-/- hTDP1 cells, no CPT, ATP luminescence, 48 h; Potency, µM (highest dose often 46.2 µM), inactives show at the highest dose activity change, negative = growth inhibition, actives largely listed as inhibitors; hit rate 15% among 420,000; AID 686978, 2013; also: potency is read from the fitted curve at half-maximal effect; nearly all actives have a fitted effect of over 55% in size
#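 Stably hTDP1-transfected Tdp1-null chicken DT40 cells were treated with library compounds minus camptothecin and grown for at least 48 hr at 37 °C, after which cellular ATP was quantified by luminescence.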
# HT1080-NT tox: kills 2HG-producing HT-1080-NT fibrosarcoma cells. HT-1080-NT fibrosarcoma viability, CellTiter-Glo ATP luminescence, 48 h. Potency, µM (top dose mostly 46.1 µM), inactives show top-dose activity, negative = less viability, usual class: cytotoxic. hit rate 1.6% among 360,000. AID 686970;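 also: NT is the 2HG producing partner of a matched IDH1 knockdown line; potency is read from the fitted curve at half-maximal effect; 0% = DMSO-treated cells and -100% = media-only wells without cells; nearly all actives have a fitted effect of over 55% in size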
#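 HT-1080-NT fibrosarcoma cells (2HG-overproducing), 750 cells/well in RPMI with 5% FBS, dosed after 2 h and incubated 48 h at 37C. CellTiter-Glo luminescence normalized to DMSO and no-cell wells; concentration-response curves fitted and classed.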
# * marks the source's active call; other numbers are inactive results; ? = inconclusive; nt = no result shown; [ ] = another dose, or the depositor's remark. Unless noted, calls follow the shape of the dose curve; as a rule, active = well fitted curve in the direction sought with a large enough effect; inconclusive = small, poorly fitted or top-dose-only effect, or another doubt; inactive = no such curve, though single readings can be large; an effect the other way counts as inactive or inconclusive. Unless noted, % is scaled to controls: 0 for no effect and ±100 for the full control effect.
SMILES,DT40 TDP1 CPT,IL-1B inflam inh,ALOX12 inh,HT1080 IDH1KD tx,TDP1 cell noCPT,HT1080-NT tox
COc1ccc2nc(NC(=O)c3cc(C)oc3C)sc2c1,?,-10,0%,-21%,?,-18%
COc1cc(/C=C(/C(=O)O)c2ccc(-c3ccccc3)cc2)cc(OC)c1OC,?,33,-8%,9.2µM*,?,?
COc1cccc(OCCNC(=O)c2cccc(OC)c2)c1,-4%,-9,0%,13%,-10%,7%
Oc1ccccc1/C=N/Nc1nn[nH]n1,-8%,-26,16%,-11%,-7%,27%
COC(/C=C/Nc1ccc(Cl)cc1)=C(C#N)C#N,11%,13,-16%,14%,-6%,21%
Cc1cc(C)c2c(N)c(C(=O)Nc3ccccc3Br)sc2n1,-29%,-3,1%,-13%,-17%,-1%
O=C1C2C(c3ccccc3)CC=CC2[C@H](c2cccc([N+](=O)[O-])c2)N1Cc1ccccc1 (some centres not stated),16µM*,0,0%,-6%,?,-9%
O=C(NCc1ccccc1Br)c1cccc2c1C(=O)c1ccc(-c3ccc(OC(F)(F)F)cc3)cc1S2(=O)=O,8.2µM*,6,nt,-3%,7.3µM*,-2%
Cn1cc(CN[C@H]2[C@H](O)[C@H](O)C[C@@H]2c2cccnc2)cn1,nt,nt,10%[176 µM],nt,nt,nt
COCc1nc(C2CCCN(C(=O)c3nccn3C)C2)no1 (configuration not stated),nt,nt,42%,nt,nt,nt
CCC(=O)NC(=S)NNC(=O)c1ccc(NC(=O)c2ccccc2)cc1,5.8µM*,-10,-3%,-5%,7.3µM*,1%
COc1ccc(OC)c2sc(N3CCN(C(=O)CCS(=O)(=O)c4ccc(F)cc4)CC3)nc12,18µM*,nt,-20%,nt,21µM*,nt
CC(NCc1cccs1)C(=O)NC1CCCCC1 (configuration not stated),-30%,-62*,-15%,12%,-1%,2%
CNC(=O)COc1c(Cl)cc(Cl)c2ccc(C)nc12,nt,nt,-4%,nt,nt,nt
COc1ccc(NC(=O)N2CCC(NS(=O)(=O)c3ccccc3F)CC2)cc1,nt,nt,2%,nt,nt,nt
O=C(COC(=O)/C=C/c1ccc(S(=O)(=O)N2CCOCC2)cc1)NCc1ccc(F)cc1,3.7µM*,0,-13%,-12%,12µM*,-13%
COc1ccc(S(=O)(=O)NC(C)c2ccccc2)cc1-c1noc(C(C)(C)C)n1 (configuration not stated),nt,nt,5%,nt,nt,nt
CCOC(=O)CCNC(=O)N1CCCCCCN(C)C(=O)CC1,nt,nt,7%,nt,nt,nt
CCN(CC)c1ccc(N=C2C(=O)Nc3ccccc32)cc1,6.5µM*,-89*,7%,21µM*,5.8µM*,?
O=C(Cn1ncc2c3ccccc3n(Cc3ccccc3)c2c1=O)N1CCN(c2ncccn2)CC1,-22%,-1,nt,-24%,?,-7%
NS(=O)(=O)c1ccc(NC(=O)COC(=O)c2cc(Cl)ccc2[N+](=O)[O-])cc1,-7%,0,4%,-15%,-9%,2%
CN1CCN(CCNC(=O)c2ccc3nc(-c4ccc(F)cc4)c(-c4ccc(F)cc4)nc3c2)CC1,?,-53*,0%,23µM*,?,18µM*
O=C(c1ccc2[nH]ncc2c1)N1CCOCC12CCN(CCCc1ccccc1)CC2,nt,nt,6%[176 µM],nt,nt,nt
CCN1CCN(CCCNC(=O)c2ccc3c(c2)N(Cc2ccc(C)cc2)CCS3)CC1,?,-1,nt,?,?,?
O=C(NCCCN1CCOCC1)c1ccc2c(c1)N(Cc1ccccc1)CCS2,?,?,-7%,-29%,23µM*,-16%
SMILES,DT40 TDP1 CPT,IL-1B inflam inh,ALOX12 inh,HT1080 IDH1KD tx,TDP1 cell noCPT,HT1080-NT tox
S=C1Nc2ccccc2Sc2ccc(Cl)cc21,?,10,-28%,-26%,?,1%
NC(=S)N1OC[C@@H]2COc3ccc4ccccc4c3[C@@H]21,18µM*,-93*,-12%,?,18µM*,?
O=C1NC[C@H](c2ccccc2)OC(=O)[C@H](Cc2ccc(F)cc2)C/C=C\C[C@@H]1CC(=O)N(CCO)Cc1ccccc1,21µM*,-21,?,0%,16µM*,-1%
Cc1ccc(S(=O)(=O)N2CCCc3nc(-c4ccc(F)cc4)ccc32)cc1,nt,nt,-1%,nt,nt,nt
CC(=O)N(C1=C(Cl)C(=O)c2ccccc2C1=O)C1CCCCC1,0.46µM*,-97*,1.8µM*,2.9µM*,0.52µM*,4.1µM*
N#Cc1c(NCCO)nc(NCc2ccccc2)c2c1CCN(Cc1ccccc1)C2,?,-26,nt,-29%,?,?
COC(=O)[C@]12CCCCC=C1N(CCc1ccc(OC)c(OC)c1)C(=O)[C@H](CC(=O)NCc1cccc3ccccc13)C2,10µM*,-14,-8%,?,9.2µM*,?
CCn1nnnc1NCc1ccc(OCc2ccc(F)cc2Cl)c(OC)c1,?,-58*,0%,-14%,?,-7%
CCC(CO)(CO)NC(=O)c1nc(-c2cccc3[nH]ccc23)no1,nt,nt,2%,nt,nt,nt
O=C1C(=O)N(C2CCN(C(=O)c3ccc(Cl)cc3)CC2)CCN1Cc1ccc(F)cc1,-30%,nt,-20%,nt,?,nt
CN(C)Cc1ccccc1-c1nc(N(C)C)c2ccccc2n1,12µM*,nt,?,nt,?,nt
COC(=O)[C@@]1(Cc2ccc(F)cc2)[C@H]2c3cc(C(=O)N4CCCC4)n(CC4CC4)c3C[C@H]2CN1C(=O)c1ccccc1,?,0,-11%,?,?,?
O=C(NC(=S)N1CCc2ccccc21)c1ccccc1,21µM*,16,-24%,-17%,18µM*,-16%
COC(=O)c1c(C)[nH]c(C(=O)/C=C/c2ccc(C)cc2)c1C,-16%,14,0%,2%,-3%,-1%
Cc1ccc2c(=O)cc(C(=O)NCc3ccccc3)oc2c1C,-1%,1,?,0%,?,10%
COc1ccc(NC(=O)COc2ccccc2)cc1NC(=O)c1ccco1,?,-11,0%,-8%,?,-16%
